# Reference: the supplement of paper PMC6555819
# Assays:
# Experiment in all cases: PBM binding z-score (relative to random genomic background probes); higher = stronger binding; sequences stand for … in GC…GCGATTGACAGCGTAGAATGAAGG
# [1] = tested on: RARb homodimer (NR concentration 270 nM)
# Summary of the method: (§1)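 Scanned fluorescence from custom Agilent 4×180K protein-binding microarrays was regression-normalized. Binding z-scores use random background probes as reference. Ligand-free nuclear receptor dimers were incubated on the arrays for 1 h and detected with antibodies against each partner (one per run).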
# [2] = tested on: RARg:RXRa (NR concentration 270 nM, RXRa partner concentration 90 nM)
# Summary of the method: as §1
# [3] = tested on: RARg homodimer (NR concentration 270 nM)
# Summary of the method: as §1
# [4] = tested on: RXRa DBDmut IVT, anti-RXR (DBD mutation: RXRa K156A/R161A, NR concentration 90 nM)
# Summary of the method: as §1
# [5] = tested on: RXRa homodimer (NR concentration 180 nM)
# Summary of the method: as §1
# [6] = tested on: THRa:RXRa (NR concentration 90 nM, RXRa partner concentration 90 nM)
# Summary of the method: as §1
# [7] = tested on: THRa homodimer (NR concentration 90 nM)
# Summary of the method: as §1
# [8] = tested on: VDR homodimer (NR concentration 270 nM)
# Summary of the method: as §1
Sequence,PBM binding z-score [1],PBM binding z-score [2],PBM binding z-score [3],PBM binding z-score [4],PBM binding z-score [5],PBM binding z-score [6],PBM binding z-score [7],PBM binding z-score [8]
TAGTCTAGGTCATGGGCCAGTATACCACGCGAAC,3.09,4.03,4.4,0.663,3.44,3.3,2.25,0.773
TCATAGAGGTAAAGGTGAAAGTCGAACGATATGA,1.69,1.9,1.52,0.528,2.39,1.67,-0.473,-0.362
CAAACTAAGTCACGAAAGGTCAAAGTCGAATGAC,5.04,6.02,5.67,0.992,6.79,4.42,1.2,2.58
ATCTCTAGGTAACAAGTTAAGTGAAAGAGAGGAC,0.585,0.726,0.704,-0.00477,0.663,1.29,0.846,0.307
TGAATGAGGTTATGAGATCAGGGAACGTTGCAAA,0.266,1.6,1.13,0.145,2.19,1.95,0.132,0.305
TATTGTAGATCAACAGGAGGTTAAGAAAGATCGA,0.682,1,0.791,-0.715,0.924,1.23,-0.471,0.107
GGTACGAGGGCAAGTTGATAGCAGAGTTTGATGG,1.72,1.74,2.47,2.31,0.941,1.39,0.219,2.1
